Experimental data reported in PubChem BioAssay (NCI).
Compounds without any hit were thinned out: in the full panel of roughly 79,000, 15% have a hit. Unmarked numbers belong to inactive results. Activity calls are given as the source filed them. Cut-off read from the data, not from the text of the source: active = growth inhibition above about 70%; inactive = the rest.

Experiment: NCI Yeast Anticancer Drug Screen. Data for the sgs1 mgt1 strain (AID 161);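 note: 0% = growth of cultures given vehicle only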
Conditions: S. cerevisiae sgs1 mgt1 strain, at 5.0 µM (retest, dose inferred, filed as 0.5), active compounds read high
Summary of the method: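 This yeast growth screen uses a strain with defined DNA-repair lesions; compound-treated growth is compared with vehicle-treated growth.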

| Structure (SMILES) | growth inhibition |
| --- | --- |
| O=C1C(=O)c2cc(Br)cc([N+](=O)[O-])c2-c2ccc(Br)cc21 | 83% (active) |
| NSc1ccccn1 | 11% |
| CCCCCCCCCCCCOC(=O)C[n+]1cccc(C(=O)Nc2ccccc2)c1 | 95% (active) |
| NC(=S)SCCC(=O)O | -10% |
| O=C(O)Cc1ccc2c3c(cccc13)CC2 | 20% |

Same assay, conditions: S. cerevisiae sgs1 mgt1 strain, at 50.0 µM (retest, dose inferred, filed as 5.0), active compounds read high

| Structure (SMILES) | growth inhibition |
| --- | --- |
| CC(=O)Sc1ccc(Br)cc1 | 60% |
| CC(C)OCc1cccc2ccnc(COC(C)C)c12 | 35% |
| Nc1ccc2c(c1)C(=O)c1ccccc1-2 | 6% |
| O=C1Nc2ccc([N+](=O)[O-])c3c([N+](=O)[O-])ccc1c23 | 88% (active) |
| Cc1ccc(NC(=O)Oc2ccc(C(C)(C)C)cc2Br)cc1NC(=O)Oc1ccc(C(C)(C)C)cc1Br | 14% |
| O=C1C(Cl)=C(Nc2ccc(S(=O)(=O)O)cc2)C(=O)c2ccccc21 | 100% (active) |
| N/C(=N\OC(=O)Nc1ccccc1)c1ccccc1 | 70% (active) |
| O=C1c2ccccc2C(=O)c2cc(N3C(=O)C=CC3=O)ccc21 | 98% (active) |
| CCCCN=C(c1ccc(O)cc1)c1ccc(OC)cc1O | 37% |
| Cc1ccc(S(=O)(=O)c2cc(O)c(O)c3ccc(Br)cc23)cc1 | 98% (active) |
| CC(C)(C)NC(=S)N/N=C/c1cc(Cl)cc(Cl)c1O | 99% (active) |
| Oc1ccc2c(c1)OCC1c3ccccc3OC21 (stereo not given) | 73% (active) |
| OCCSC(=S)Nc1ccc(Cl)c(Cl)c1 | 100% (active) |
| CCCC[N-]CC(O)C[NH-].O=C(O)CC(=O)O.[Pt+2] (stereo not given) | 6% |
| N=C(N)c1cccc(-c2ccc(-c3ccccc3)o2)c1 | 94% (active) |
| C#CC(CC(C)C)(CC(C)C)OC(=O)Nc1ccccc1 | 98% (active) |
| CCCCOc1ccc(-c2c(COC(=O)NC)c(COC(=O)NC)c(C)n2C)cc1 | 99% (active) |
| O=C(Nc1cccc2ccccc12)OCCCCCCl | 98% (active) |
| C=CCOc1ccc(/C=N/NC(N)=S)cc1 | 78% (active) |
| Fc1ccc2[nH]ccc2c1 | 19% |

| Structure (SMILES) | growth inhibition |
| --- | --- |
| C=C1C(=O)[C@]23C[C@H]1CC[C@H]2[C@@]12CO[C@@H](O)[C@@H]1C(C)(C)[C@@H](O)C[C@@H]2OC3=O | 27% |
| N#Cc1ccc([N+](=O)[O-])cc1C#N | 98% (active) |
| N=C(N)c1ccc(Oc2ccc(Oc3ccc(C(=N)N)cc3)cc2)cc1 | 89% (active) |
| CCC=Nc1c(O)cc(-c2ccccc2)n(C)c1=O | 92% (active) |
| COc1ccc(CN2CCCN(Cc3ccc(OC)cc3OC)C2c2cc(Cl)ccc2O)c(OC)c1 | 88% (active) |
| CCN(CC)c1ccc(/C=C2/C[N+](C)(C)C/C(=C/c3ccc(N(CC)CC)cc3)C2=O)cc1 | 97% (active) |
| O=P1(Cc2ccccc2)c2ccccc2-c2ccccc21 | 97% (active) |
| CN(C)CCCNc1cc(O)c2c(c1O)C(=O)c1ccccc1C2=O | 96% (active) |
| CCCCC#CC(=O)OCCCCC | 3% |
| CCCCCCN(CCCCCC)CCC(=O)c1ccc2cc(Cl)c3ccccc3c2c1 | 95% (active) |
| CC(C)C1=C2CCC3(C)C(CCC4C5C6OCC5(CCC6(C)C)CCC43C)C2(C)CC1 (stereo not given) | 69% |
| O=C(CC(O)(CC(=O)OCc1ccccc1)C(=O)OCc1ccccc1)OCc1ccccc1 | -22% |
| CCc1c(C)[nH]c2c([N+](=O)[O-])cccc12 | -1% |
| CSc1ncc2c(n1)-c1ccccc1OC2NC1CC1 (stereo not given) | 20% |
| CC(C)c1cc(O)c2c(c1O)C1CC3C(C)(C)CCC[C@]23C(=O)O1 (stereo not given in full) | 76% (active) |
| O=C1C(=O)c2cc(Br)cc([N+](=O)[O-])c2-c2ccc(Br)cc21 | 93% (active) |
| NSc1ccccn1 | 79% (active) |
| CCCCCCCCCCCCOC(=O)C[n+]1cccc(C(=O)Nc2ccccc2)c1 | 99% (active) |
| NC(=S)SCCC(=O)O | -14% |
| O=C(O)Cc1ccc2c3c(cccc13)CC2 | 78% (active) |

Same assay, conditions: S. cerevisiae sgs1 mgt1 strain, at 50.0 µM, active compounds read high

| Structure (SMILES) | growth inhibition |
| --- | --- |
| CC(=O)Sc1ccc(Br)cc1 | 34.9% |
| CC(C)OCc1cccc2ccnc(COC(C)C)c12 | 24.9% |
| Nc1ccc2c(c1)C(=O)c1ccccc1-2 | 21.4% |
| O=C1Nc2ccc([N+](=O)[O-])c3c([N+](=O)[O-])ccc1c23 | 57.5% |
| Cc1ccc(NC(=O)Oc2ccc(C(C)(C)C)cc2Br)cc1NC(=O)Oc1ccc(C(C)(C)C)cc1Br | 49.7% |
| O=C1C(Cl)=C(Nc2ccc(S(=O)(=O)O)cc2)C(=O)c2ccccc21 | 99.6% (active) |
| N/C(=N\OC(=O)Nc1ccccc1)c1ccccc1 | 68% |
| O=C1c2ccccc2C(=O)c2cc(N3C(=O)C=CC3=O)ccc21 | 91.5% (active) |
| CCCCN=C(c1ccc(O)cc1)c1ccc(OC)cc1O | 64.1% |
| Cc1ccc(S(=O)(=O)c2cc(O)c(O)c3ccc(Br)cc23)cc1 | 92.9% (active) |
| CC(C)(C)NC(=S)N/N=C/c1cc(Cl)cc(Cl)c1O | 90.4% (active) |
| Oc1ccc2c(c1)OCC1c3ccccc3OC21 (stereo not given) | 66.3% |
| OCCSC(=S)Nc1ccc(Cl)c(Cl)c1 | 99.8% (active) |
| CCCC[N-]CC(O)C[NH-].O=C(O)CC(=O)O.[Pt+2] (stereo not given) | 22.2% |
| N=C(N)c1cccc(-c2ccc(-c3ccccc3)o2)c1 | 57.2% |
| C#CC(CC(C)C)(CC(C)C)OC(=O)Nc1ccccc1 | 98.1% (active) |
| CCCCOc1ccc(-c2c(COC(=O)NC)c(COC(=O)NC)c(C)n2C)cc1 | 90% (active) |
| O=C(Nc1cccc2ccccc12)OCCCCCCl | 97.1% (active) |
| C=CCOc1ccc(/C=N/NC(N)=S)cc1 | 44% |
| Fc1ccc2[nH]ccc2c1 | 60.6% |

| Structure (SMILES) | growth inhibition |
| --- | --- |
| C=C1C(=O)[C@]23C[C@H]1CC[C@H]2[C@@]12CO[C@@H](O)[C@@H]1C(C)(C)[C@@H](O)C[C@@H]2OC3=O | 25.4% |
| N#Cc1ccc([N+](=O)[O-])cc1C#N | 99.6% (active) |
| N=C(N)c1ccc(Oc2ccc(Oc3ccc(C(=N)N)cc3)cc2)cc1 | 81.2% (active) |
| CCC=Nc1c(O)cc(-c2ccccc2)n(C)c1=O | 70.8% (active) |
| COc1ccc(CN2CCCN(Cc3ccc(OC)cc3OC)C2c2cc(Cl)ccc2O)c(OC)c1 | 32.8% |
| CCN(CC)c1ccc(/C=C2/C[N+](C)(C)C/C(=C/c3ccc(N(CC)CC)cc3)C2=O)cc1 | 79.2% (active) |
| O=P1(Cc2ccccc2)c2ccccc2-c2ccccc21 | 88.9% (active) |
| CN(C)CCCNc1cc(O)c2c(c1O)C(=O)c1ccccc1C2=O | 98.3% (active) |
| CCCCC#CC(=O)OCCCCC | -13.4% |
| CCCCCCN(CCCCCC)CCC(=O)c1ccc2cc(Cl)c3ccccc3c2c1 | 78.2% (active) |
| CC(C)C1=C2CCC3(C)C(CCC4C5C6OCC5(CCC6(C)C)CCC43C)C2(C)CC1 (stereo not given) | 82.3% (active) |
| O=C(CC(O)(CC(=O)OCc1ccccc1)C(=O)OCc1ccccc1)OCc1ccccc1 | 99.1% (active) |
| CCc1c(C)[nH]c2c([N+](=O)[O-])cccc12 | 95.2% (active) |
| CSc1ncc2c(n1)-c1ccccc1OC2NC1CC1 (stereo not given) | 11.3% |
| CC(C)c1cc(O)c2c(c1O)C1CC3C(C)(C)CCC[C@]23C(=O)O1 (stereo not given in full) | 92% (active) |
| O=C1C(=O)c2cc(Br)cc([N+](=O)[O-])c2-c2ccc(Br)cc21 | 97.1% (active) |
| NSc1ccccn1 | 97.8% (active) |
| CCCCCCCCCCCCOC(=O)C[n+]1cccc(C(=O)Nc2ccccc2)c1 | 99.5% (active) |
| NC(=S)SCCC(=O)O | -3.95% |
| O=C(O)Cc1ccc2c3c(cccc13)CC2 | 91.2% (active) |
